In the supplement of paper PMC6555819:

tested on: PPARg:RXRa (NR concentration 180 nM, RXRa partner concentration 90 nM); experiment: PBM binding z-score (relative to random genomic background probes); higher = stronger binding; sequences stand for … in GC…GCGATTGACAGCGTAGAATGAAGG
Outline: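 Each nuclear receptor dimer, without ligand, was incubated for 1 h on custom Agilent 4×180K protein-binding microarrays. Binding was detected with antibodies against each partner (one per run), and scanned fluorescence was regression-normalized. The binding z-scores are referenced to random human genomic background probes.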

Point of comparison: ACTTACGGGTCAACGAGGTTATATCACGCGTATA, PBM binding z-score 5.28. Against it:
- CGAACGAGGGCATGAGTTCATAGCAAATGCCGAT — lower, 2.37
- GCTTGCAGGCCATTTGGGTCACTCAATGACGGGC — lower, 0.845
- TGTCAAAGTTCAAACGTAACGTAAGTATCCACAC — higher, 8.29
- TAGCCTAGGTCATCCAGGGGCCAGTATAGAAAGC — lower, 2.57
- ATCACTAGGTAACAAGTTCAGTGAAAGAGAGGAC — lower, 3.04
- ACTAGTTGGTCAGCAGAGGTCACACACAATTCGG — lower, 3.33
- CATACAGGGTCAGCTAGGCCAGAGTGGGGACGGC — lower, 2.96
- TCTTGCAGATCAACAGGAGGTTAAGAAAGATCGA — lower, -0.141
- TCTGCTAGGTCAGTTGGTCTGCTAACGAGCTGCC — lower, -0.466
- TCATATAGGTAAACAGGAGAAAGTCCGTAAGTTA — lower, 1.23
- CGAACGAGCGCATGAGTTGATAGCAAATGCCGAT — lower, 0.405
- GCTTACGGGTCAAAGGTTTTAGCATGAATAGAAT — higher, 9.13
- CGAACGAGGGCATGAGTTGATATCAAATGCCGAT — lower, 1.58
- TCTTGTAGATCAAAGGTTAAGAATGCCGAAGCCT — higher, 7.84
- AGAGCGAGGGCAATGAGTTGATAGCACGGGTGGC — lower, 0.562
- CTTACAGGGTCAGCTAGGCCAGAGTAGGGACGGC — lower, 2.76
- TCATATACGTAAAGGTGAAAGTCGAACGATATGA — lower, 1.64
- TCTGCTAGGTCAACGATGGTCAGCTGATCTGCTA — lower, 2.72
- TAGCCTAGGTCAGATCGGGCTAGTATACGCTATA — lower, 0.628
- ATCTCTAGGTAAAAGATCAGTGAATCCCGAGGAT — lower, 4.48
- TAGCCTAGGTCATGGGCCATTATACCACGCGAAC — lower, 4.34
